Hit rate of the full screen: of about 69,000 compounds, about 8,600 (12%) showed an effect of 50% or more. The full list was thinned out, with strong results kept by preference.

This experiment has as its system Plasmodium berghei. The experiment can be described thus: Screen against P. berghei liver stage (PbLuc), transformed with Luciferase, at 10uM. It is filed as functional, HepG2. The following applies: tested at 10 uM.
In the case of `COc1ccc(C2CC(=O)NCc3nc(N(C)C)sc32)c(O)c1` (stereo not drawn), the INHIBITION came to 36.6%. Take `Oc1nc(N2CCCC2)nc2nccc(-c3ccccn3)c12`: the INHIBITION amounted to -13%. The value for `COCC1c2nnn(C)c2CCN1C(=O)Cc1ccccn1` (stereo not drawn) was -21.3%.

In the case of `CCOc1ccc(NC(=O)Nc2cnc(N3CCOCC3)nc2)cc1`, the INHIBITION is on record as -8.66%. To `COc1cccc(-c2noc(C3CCN(Cc4ccncc4)C3)n2)c1` (stereo not drawn) belongs 78.2%. The value for `Cc1cnn(C2CN(CC(=O)NCCCc3ccccc3)C2)c1` was 56.6%.

As to `Cc1cc(C(=O)N2CCCC(c3nccn3C)C2)cc(S(N)(=O)=O)c1C` (stereo not drawn), the INHIBITION was -2.98%. For the compound `Cc1cc2ccccc2n1CCC(=O)N1CCC2(CC1)CNC(=O)C2`, the INHIBITION was 29.4%. The value for `CCN(C)c1ncnc2c1CCN(C(=O)NCc1cccnc1)CC2` was -75.9%. To `CNC(=O)c1ccc(Cn2ccnc2S(C)(=O)=O)cc1` belongs 20.5%; to `O=C(NCc1ccc(N2CC=CC2)cc1)Nc1nnc(C2CC2)s1`, 3.87%. Turning to `CCCc1nc(C)c(C(=O)NCCn2nc3ccccn3c2=O)s1`, the INHIBITION came to 52.8%. In the case of `COc1cccc(OC)c1CC(=O)NC(C#N)c1ccsc1` (stereo not drawn), the INHIBITION was 0.0944%.

On to `CN(C(=O)NCCN1CCOCC1)C1CCN(c2ccccc2)C1=O` (stereo not drawn), for which the INHIBITION is on record as 13.375%. Turning to `Cc1cnn(CC2CCCN2C(=O)c2c(C)noc2C)c1` (stereo not drawn), the INHIBITION stood at 12.7%. To `CC(C)C(C)(O)CNc1cccc(F)c1C#N` (stereo not drawn) belongs -23.8%; to `O=C(c1ccc2[nH]cnc2c1)N1CCC(COc2ccccn2)CC1`, 32.3%; to `CCC(CNC(=O)CNC(C)=O)Oc1cccc(F)c1` (stereo not drawn), 51.7%. To `c1ccc(C2=NOC3(CCN(Cc4c[nH]c5ccccc45)CC3)C2)cc1` belongs 63.1%; to `O=C(CCNC(=O)c1ccoc1)Nc1cc(F)ccc1F`, 24.8%. Regarding `CCc1noc(CNCCn2cc(C)cn2)n1`, the INHIBITION was -9.37%.

On to `Cn1cc(CN2CCC(F)(F)C3(CCN(c4cccnc4)C3)C2)cn1` (stereo not drawn), for which the INHIBITION is recorded as 15.4%. To `CCn1ncnc1CN1CCc2[nH]cnc2C1CCc1ccccc1` (stereo not drawn) belongs 1.94%. To `Cc1cccc(CN2CCC(c3csc4nccn34)CC2)n1` belongs 15.55%; to `Cc1cnc(N2CCC3(CC2)CC3CN(C)Cc2cccnc2)nc1` (stereo not drawn), 71.6%; to `CNc1nc(CNC(=O)Nc2cccc(-n3ccc(C)n3)c2)cs1`, 7.42%. The value for `Cc1noc(C)c1CN1CCCC2(CCN(C(=O)N3CCOCC3)C2)C1` (stereo not drawn) was 26%; that for `O=C(CNC(=O)c1ccc2c(c1)CCC2)NCCNc1ncccn1` was -24.3%.

Take `Cc1noc(C)c1CN(C)Cn1nccc1-c1cccnc1`: the INHIBITION is 36.2%. To `CCN1CCOCC12CCN(C(=O)Cc1cccs1)CC2` belongs 23.3%; to `CS(=O)(=O)c1cncnc1C1CCCN(C(=O)NCc2ccccc2)C1` (stereo not drawn), -2.665%. `CC1=NOC2(CCN(Cc3c[nH]c4ccccc34)CC2)C1`: the INHIBITION was 43.3%. Consider `O=C1CC2(CCN(Cc3ncc[nH]3)CC2)CN1Cc1ccc(Cl)cc1`, for which the INHIBITION is 12.4%. Consider `Cn1cncc1CNC1CC2(CCN(CC3CC3)CC2)c2ccccc21` (stereo not drawn), for which the INHIBITION is 45.2%. With `CCCc1nc(C(=O)NCc2cccnc2-n2cncn2)cs1`, the INHIBITION is given as -22.1%. Turning to `Cn1nc(-c2ccccc2)c(Cl)c1C(=O)O`, the INHIBITION was determined as 46.1%. The value for `CCc1cnc(CN(C(C)=O)C2CCN(CC(=O)N3CCCC3)C2)o1` (stereo not drawn) was 30.6%. The value for `O=C(CCCN1CCCCC1)N1CCC(c2nnc[nH]2)CC1` was -7.53%. To `CC1=N[C@@]2(CC[C@@H]3CN(C(=O)NCc4cccc(F)c4)C[C@@H]32)C(=O)N1` belongs 75.4%; to `CN1CC2(CCN(C(=O)CCc3nc4cccnc4n3C)C2)OC1=O` (stereo not drawn), -19.1%; to `NS(=O)(=O)CC1CCN(c2ncccc2C(F)(F)F)CC1`, 20.6%. For the compound `O=C1OCCN1C1CCN(Cc2cc3n(n2)CCCNC3)CC1`, the INHIBITION came out at -78.3%. The value for `O=C(c1ccco1)N1CCC2(CC1)CCN(c1ncccn1)CC2` was -7.28%; that for `Cc1nc(N2CCOCC2)nc2c1CCN(C(=O)C1(C#N)CC1)CC2` was 30.3%. For `CCN1CC(COC(C)(C)C)Oc2ccncc2S1(=O)=O` (stereo not drawn), the INHIBITION stood at 13.1%. As for `COc1ccc2nc(CCNC(=O)c3cc(CC(C)C)no3)[nH]c2c1`, the INHIBITION is listed as 55.5%.

In the case of `CCCC1CCCN(Cc2csc(-c3cnn(C)c3)n2)CC1` (stereo not drawn), the INHIBITION was determined as 55.9%.

Turning to `Cn1nccc1-c1ccc2nc(C3CCN(CCO)CC3)nn2c1`, the INHIBITION was 33.4%. To `CCCN(CCC)S(=O)(=O)N(C)Cc1ccncc1` belongs 53.4%; to `CC(C)NC1CCc2[nH]c(=O)ccc2C1` (stereo not drawn), 86.2%; to `CCn1nnnc1-c1cccc(NC(N)=O)c1`, 8.18%. To `Cc1nccn1-c1ccc(N2CCC(NC(C)CC(C)C)CC2)cc1` (stereo not drawn) belongs 38.5%; to `CC(CN1CCOC1=O)NC(=O)c1cccc(Cl)c1Cl` (stereo not drawn), -28.9%.

Source of the values: ChEMBL document CHEMBL4513216, “Probing the Open Global Health Chemical Diversity Library for Multistage-Active Starting Points for Next-Generation Antimalarials” (ACS Infect Dis, 2020).
